Rows were chosen to be rich in hits. Some 21% of all compounds tested hit in one or more screens of this group.
Gal4-VP16 FLuc: inhibits Gal4-VP16 luciferase reporter, ROR gamma counter-screen; Drosophila S2 Gal4-VP16 UAS-luciferase, luminescence, 20 h; 3.5% of 310,000 active; Potency, µM (top dose mostly 53.6 µM), for inactives: top-dose activity, negative = inhibition, most hits filed as inhibitors;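 also: Gal4-VP16 expression switched on by copper sulfate through the metallothionein promoter; potency is read from the fitted curve at half-maximal effect; nearly all actives have a fitted effect of over 50% in size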
IL-1B inflam inh: inflammasome signaling inhibition, IL-1 beta readout; THP-1 LPS/ATP IL-1B secretion, AlphaLISA, 16 h; stronger effect = lower value; activity change, % at 57.5 µM; 4.7% of 360,000 active; AID 743279; in the data active = activity change below about -50%; inconclusive = mostly about -30% to -49%
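Secreted IL-1B measured by AlphaLISA bead assay after 16 h compound exposure of THP-1 cells; compounds (final up to 57.5 uM) added 1 h before LPS (250 ng/mL) and ATP (1.25 mM) stimulation; lower signal means less secretion.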
TDP1 cell noCPT: qHTS for Inhibitors of human tyrosyl-DNA phosphodiesterase 1 (TDP1): qHTS in cells in absence of CPT; DT40 Tdp1-/- hTDP1 cells, no CPT, ATP luminescence, 48 h; Potency, µM (doses to about 46.2 µM), for inactives: at the highest dose activity change, negative = growth inhibition, actives largely listed as inhibitors; 15% of 420,000 active; AID 686978, 2013; also: potency is read from the fitted curve at half-maximal effect; nearly all actives have a fitted effect of over 55% in size
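Luminescent ATP content (CellTiter-Glo) served as the growth readout. Knockout chicken DT40 cells expressing human TDP1 were exposed to compounds without camptothecin for a minimum 48 hr at 37 °C.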
ELG1 repair inh: inhibitors of ELG1-dependent DNA repair in HEK293T cells; HEK293T ELG1-luciferase reporter, luminescence, 16 h; DNA damage induced by 5-fluorouridine; Potency, µM (titrated, usually from 46.1 µM), inactives show at the highest dose activity change, negative = inhibition, most hits filed as inhibitors; 2.3% of 330,000 active; AID 504467; also: potency is read from the fitted curve at half-maximal effect; nearly all actives have a fitted effect of over 55% in size
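Quantitative HTS, concentration-response format. 2,000 cells/well co-treated with 5-fluorouridine and compound, 16 hr in 5% CO2 at 37 °C; ONE-Glo luminescence read after 30 min.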
RORg inh: blocks mouse ROR gamma transcriptional activity | P51450 | Drosophila S2 Gal4-RORgamma UAS-luciferase reporter, 20 h | Potency, µM (highest dose often 53.6 µM), for inactives: top-dose activity change, negative = inhibition, most hits filed as inhibitors | 5.4% of 310,000 active | AID 2551; also: potency is read from the fitted curve at half-maximal effect; nearly all actives have a fitted effect of over 60% in size
Target sequence (P51450 whole entry, looked up, the tested form may be a part): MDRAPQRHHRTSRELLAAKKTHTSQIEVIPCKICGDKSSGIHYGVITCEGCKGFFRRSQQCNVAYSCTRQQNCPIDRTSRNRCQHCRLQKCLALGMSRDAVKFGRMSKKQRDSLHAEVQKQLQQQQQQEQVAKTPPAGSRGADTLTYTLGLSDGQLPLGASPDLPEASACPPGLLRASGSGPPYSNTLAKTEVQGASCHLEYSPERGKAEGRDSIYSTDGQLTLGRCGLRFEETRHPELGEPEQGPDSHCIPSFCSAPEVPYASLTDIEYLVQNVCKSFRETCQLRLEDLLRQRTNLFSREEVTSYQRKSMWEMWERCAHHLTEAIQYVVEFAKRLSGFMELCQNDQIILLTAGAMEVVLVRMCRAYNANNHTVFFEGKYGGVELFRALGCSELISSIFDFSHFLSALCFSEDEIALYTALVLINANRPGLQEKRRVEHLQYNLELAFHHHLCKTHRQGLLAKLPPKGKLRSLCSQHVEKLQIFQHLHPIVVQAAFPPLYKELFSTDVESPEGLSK
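Drosophila Schneider cells stably carrying a metallothionein-driven Gal4 DBD–ROR gamma fusion and a UAS-Photinus luciferase reporter were exposed to compound for 1 hr, then induced with copper sulfate (700 uM final) for 20 hr at ambient temperature before luminescence reading.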
DT40 TDP1 CPT: growth inhibition of DT40 Tdp1-/-;hTDP1 cells with camptothecin (screen for TDP1 inhibitors); chicken DT40 Tdp1-/-;hTDP1 cells + 20 nM CPT, ATP luminescence, 48 h; Potency, µM (series often up to 46.2 µM), without a hit: at the highest dose activity change, negative = growth inhibition, usual class: inhibitors; 12% of 420,000 active; also: potency is read from the fitted curve at half-maximal effect; nearly all actives have a fitted effect of over 55% in size
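Chicken DT40 Tdp1-/- cells stably complemented with human TDP1 were seeded at 400 cells/well in medium containing 20 nM camptothecin, exposed to pin-transferred compounds, and grown at 37 °C for at least 48 hr. Viability was read as ATP luminescence.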
* hit, by the source's call; i = inactive; ? = inconclusive; . = not tested or not shown; [ ] = remark or other dose. Unless noted, calls follow the shape of the dose curve; as a rule, active = well fitted curve in the direction sought with a large enough effect; inconclusive = small, poorly fitted or top-dose-only effect, or another doubt; inactive = no such curve, though single readings can be large; an effect the other way counts as inactive or inconclusive. % is scaled to controls: 0 for no effect and ±100 for the full control effect.

SMILES	Gal4-VP16 FLuc	IL-1B inflam inh	TDP1 cell noCPT	ELG1 repair inh	RORg inh	DT40 TDP1 CPT
O=[N+]([O-])c1ccc(-c2nc(NCc3cccnc3)c3ccccc3n2)cc1	-6%	22	27%	15%	-25%	-5%
Cc1ccc(C(C)C)c(OCC(=O)Nc2cccc(S(=O)(=O)NC3=NCCCCC3)c2)c1	-3%	-18	?	23µM*	-33%	?
CCOC(=O)CN(C)C(=O)CCc1nnc(-c2ccsc2)o1	?	23	-3%	0%	14µM*	-22%
COc1cc(/C=C/C(=O)Nc2ccc(OC)c(S(=O)(=O)N3CCOCC3)c2)ccc1OC(F)F	.	-20	16µM*	10µM*	.	18µM*
Nc1nc2n(n1)C(c1ccccc1Cl)CC(c1ccc(F)cc1)N2 (stereo not drawn)	-5%	-4	?	5%	1%	16µM*
CC(C)OC(=O)c1c2c(n3ccccc13)C(=O)c1ccccc1C2=O	-12%	0	13µM*	18µM*	-24%	15µM*
COc1cccc(Cn2c(=O)n(CCc3ccccc3)c(=O)c3c2c2cc(OC)ccc2n3C)c1	.	.	-21%	.	.	1%
COc1cc(NC(=O)Cn2c(=O)n(Cc3ccccc3)c(=O)c3oc4ccccc4c32)cc(OC)c1	.	.	-12%	.	.	-4%
C=CC1=C(C)/C(=C/c2[nH]c(Cc3[nH]c(/C=C4\NC(=O)C(C)=C4C=C)c(C)c3CCC(=O)O)c(CCC(=O)O)c2C)NC1=O	-2%	.	-14%	.	-7%	-49%
Cc1cccc(NC(=O)CSc2nnc(-c3cc(C)n(-c4ccccc4)c3C)o2)c1C	-12%	-80*	?	?	?	-8%
CC(=O)OC[C@@H]1O[C@H](C/C=N\OC[C@@H](C)[C@H](OCc2ccccc2)C(C)C)C=C[C@@H]1OC(C)=O	-2%[10 µM]	.	.	.	-6%[10 µM]	.
CC(C)C(NC(=O)OC(C)(C)C)C(=O)NC(CCC(=O)OCc1ccccc1)C(N)=O (stereo not drawn)	0%	21	1%	-18%	26%	-6%
O=C(CN1C(=O)c2ccccc2S1(=O)=O)c1ccc2c(c1)OCCCO2	0.71µM*	19	-3%	1µM*	0.28µM*	11%
CCOc1ccc2cc(-c3nnc(Nc4ccc(C)cc4)s3)c(=O)oc2c1	.	.	-14%	.	.	-3%
CNc1nc(C)c(C(=O)c2ccc(Cl)cc2)s1	?	27	?	15%	1%	-12%
Cc1cc(F)ccc1NC(=O)c1csc2c1CCC(C)C2 (stereo not drawn)	.	.	-4%	.	.	?
Cc1cc(C)c(C)c(S(=O)(=O)N2CCC(C(=O)Nc3ccncc3)CC2)c1C	?	-8	8.2µM*	-5%	-17%	?
O=c1oc2ccccc2c(NCc2ccc(Cl)cc2)c1[N+](=O)[O-]	0%	-26	-4%	17%	31%	-3%
COc1ccc(S(=O)(=O)Cc2ccc(C(=O)NCc3ccccc3OC)o2)cc1	19%	-8	-24%	-2%	11%	21µM*
COc1cc(-c2nc3ccc4ccccc4c3c3c2CCC3)cc(OC)c1OC	22µM*	-1	?	?	5.6µM*	?
Cc1ccc(O)c(NC(=O)c2nc3nc(C)cc(C(F)F)n3n2)c1	.	.	?	.	.	-7%
O=C(Nc1cccc(NC(=O)c2ccc(Cl)cc2)n1)c1ccc(Cl)cc1	-10%	i	-29%	?	8%	2%
COCCCNC(=O)Nc1cc(C(=O)NCc2ccc(OC)cc2)ccc1N1CCCC1	.	.	-26%	.	.	-21%
COc1cc(Cl)c(C)cc1NC(=O)C1CCN(c2nc3ccccc3n3cccc23)CC1	.	.	16µM*	.	.	?
Cc1cc(C)nc(-n2ncc3c2CC(c2ccccc2)CC3=O)n1 (stereo not drawn)	3%	90	?	?	-23%	-16%
O=C(N/N=C/c1ccc2nccnc2c1)c1ccccc1O	?	.	.	?	6.3µM*	.
CCCCN(Cc1cc2cc(OC)ccc2[nH]c1=O)C(=O)c1ccco1	-11%	19	?	12%	14%	?
COc1ccc(OC)c(CCNC(=O)Cn2nc(C)c3c(C)n(-c4ccccc4)nc3c2=O)c1	-5%	-9	-9%	7.3µM*	-17%	?
